The source made the active and inactive calls. How the source made its calls: active means hit-call score of the fitted dose curve at least 0.9, where 1 is the maximum; inactive means score below 0.9.
Assay: ATG_AP_1_CIS: Attagene CIS-FACTORIAL HepG2 Assay for human Activator Protein 1 (AP-1) (AID 2282931)
Details: HepG2 Attagene cis-factorial AP-1 reporter mRNA; actives raise or lower the signal
Procedure: ATG_CIS is a cell-based, multiplexed-readout assay that uses HepG2, a human liver cell line, with measurements taken at 24 hours after chemical dosing in a 24-well plate.ATG_AP_1_CIS is one of 52 assay component(s) measured or calculated from the ATG_CIS assay. It is designed to make measurements of mRNA induction, a form of inducible reporter, as detected with fluorescence intensity signals by Reverse transcription polymerase chain reaction (RT-PCR) and Capillary electrophoresis technology.Data from the assay component ATG_AP_1_CIS was analyzed into 1 assay endpoint. This assay endpoint, ATG_AP_1_CIS, was analyzed with bidirectional fitting relative to DMSO as the negative control and baseline of activity. Using a type of inducible reporter, measures of mRNA for gain or loss-of-signal activity can be used to understand the reporter gene at the transcription factor-level as they relate to the gene FOS and JUN. Furthermore, this assay endpoint can be referred to as a primary readout, because this assay has produced multiple assay endpoints where this one serves a reporter gene function. To generalize the intended target to other relatable targets, this assay endpoint is annotated to the dna binding intended target family, where the subfamily is basic leucine zipper.
Human liver HepG2 cells are transiently transfected with multiple reporter transcription units (MRTUs) in 6-well plates using FuGene 6 reagent (Roche; 3 ml FuGene/1 mg DNA). The MRTU constructs are regulated by a cis-regulating element (promoter). […] A major difference between the CIS and TRANS system is that in CIS activities of endogenous TFs are measured, whereas the TRANS assay evaluates changes in activities of exogenous, chimeric NR-Gal4 proteins. […] At the end of 24 hour incubation, total RNA was isolated using TriZol reagent (Invitrogen). The isolated RNA is then reverse-transcribed using oligo(dT) primer and Mo-MLV reverse transcriptase (Invitrogen) with DNAse I (Ambion) treatment for 30 min. The one-tenth of the produced cDNA was amplified by PCR using Taq DNA polymerase (Invitrogen) and two reporter sequence-specific primers. The PCR products were fluorescently labeled by primer extension with 6-arboxyfluorescein (6-FAM) 5'-labeled reporter sequence-specific primer (2 min at 95 C, 20 s at 68 C and 10 min at 72 C) and these products were digested with 5U of HpaI (New England Biolabs) for 2h at 37 C. The fragments were purified using Qiaquick PCR columns (Qiagen), analyzed on an ABI 3130xL genetic analyzer (Applied Biosystems) with peak positions identified by using a set of X-rhodamine (ROX)-labeled MapMarker1000 molecular weight standards (BioVentures). The raw capillary electrophoresis data was processed using Attagraph software (Attagene).
In the case of `Nc1ccc(N)c2c1C(=O)c1ccccc1C2=O`, the outcome is reported as “inactive”.
In the case of `Nc1ccc(NCCO)c([N+](=O)[O-])c1`, the outcome is reported as “inactive”.
With `COc1ccc(N)c([N+](=O)[O-])c1` the outcome was “inactive”.
With `Clc1cc(Cl)c(-c2c(Cl)c(Cl)cc(Cl)c2Cl)cc1Cl` the AC50 was 35 µM (active).
With `CCCCCCCCCCCCN1CCCCCC1=O` the AC50 was 11.1 µM (active).
For `O=C(O)COCC(=O)O`, the outcome was “inactive”.
For `CC(=O)C1(C)CC2=C(CCCC2(C)C)CC1C` (stereo not given), the AC50 was 93.3 µM (active).
In the case of `CCCCC1(COC(=O)CCC(=O)O)C(=O)N(c2ccccc2)N(c2ccccc2)C1=O`, the outcome is reported as “inactive”.
In the case of `CCCCCCCC(=O)OCC(O)CO` (stereo not given), the outcome is reported as “inactive”.
With `CCCC(C)C(O)CC` (stereo not given) the outcome was “inactive”.
In the case of `CCN(CC)C(=O)N(CC)CC`, the outcome is reported as “inactive”.
With `BrCc1cccc(Oc2ccccc2)c1` the outcome was “inactive”.
With `O=C(O)c1cccnc1C(=O)O` the outcome was “inactive”.
With `CC(C)c1ccccc1O` the outcome was “inactive”.
In the case of `CC(C)CCCCCCCCCCCCCCC(=O)O`, the outcome is reported as “inactive”.
With `CCCCCC(C=O)=Cc1ccccc1` the outcome was “inactive”.
For `CCCCC(CC)COC(=O)c1ccc(O)cc1` (stereo not given), the outcome was “inactive”.
In the case of `c1ccc(CCc2ccccc2)cc1`, the AC50 is reported as 172 µM (active).
For `O=C(Nc1ccc([N+](=O)[O-])cc1)Nc1ccc([N+](=O)[O-])cc1` (tested in a mixture with another compound), the outcome was “inactive”.
In the case of `C[Si](C)(C)O[Si](C)(C)C`, the outcome is reported as “inactive”.
For `COc1ccc(OC)c(N=Nc2c(O)ccc3ccccc23)c1`, the outcome was “inactive”.
For `CCCCCCCC(=O)OCCCCCC`, the outcome was “inactive”.
For `CCc1cc(C(C)(C)C)c(O)c(C(C)(C)C)c1`, the AC50 was 63.7 µM (active).
In the case of `C=C(C)[C@H]1CC=C(C)C(=O)C1`, the outcome is reported as “inactive”.
For `CC(C)CC(C)CC(O)CC(C)C` (stereo not given), the outcome was “inactive”.
With `C1CCCCC1` the outcome was “inactive”.
With `C=C1C[C@]23C[C@@]1(O)CC[C@H]2[C@@]12C=C[C@H](O)[C@@](C)(C(=O)O1)[C@H]2[C@@H]3C(=O)O` the outcome was “inactive”.
In the case of `CC/C=C\CC/C=C/CO`, the outcome is reported as “inactive”.
In the case of `O=C(O)c1cc(C(=O)O)cc([N+](=O)[O-])c1`, the outcome is reported as “inactive”.
For `Oc1c(Cl)cc(Cl)c(Cl)c1Cc1c(O)c(Cl)cc(Cl)c1Cl`, the outcome was “inactive”.
With `CCCCCCCCN1CCCC1=O` the outcome was “inactive”.
In the case of `Nc1c(Cl)cc(Cl)cc1[N+](=O)[O-]`, the outcome is reported as “inactive”.
For `CCCCC(CC)C(=O)OC(C)C` (stereo not given), the outcome was “inactive”.
With `O=[N+]([O-])c1cccc(Cl)c1` the outcome was “inactive”.
For `C=C(C)C(=O)OCCOC1CC2CC1C1C=CCC21` (stereo not given), the outcome was “inactive”.
In the case of `CC1(C)C(=O)N(Cl)C(=O)N1Br`, the outcome is reported as “inactive”.
For `CC(C)C(OC(=O)c1ccccc1)C(C)(C)COC(=O)c1ccccc1` (stereo not given), the outcome was “inactive”.
In the case of `O=c1c(O)c(-c2ccc(O)cc2)oc2cc(O)cc(O)c12`, the outcome is reported as “inactive”.
With `CS(=O)(=O)OCCCCOS(C)(=O)=O` the outcome was “inactive”.
In the case of `CCNCCO`, the outcome is reported as “inactive”.

— PubChem BioAssay (EPA / NIEHS)
